# From article PMC7862700, “An all-to-all approach to the identification of sequence-specific readers for epigenetic DNA modifications on cytosine”
# Columns and labels:
# Assay in all cases: DAPPL (digital affinity profiling via proximity ligation, sequencing); 10 mM Tris-HCl pH 7.5, 50 mM NaCl, 1 mM DTT, 4% glycerol, room temperature, 30 min; GST-TFs on glutathione beads, 16-mer random dsDNA library, 0.1% formaldehyde crosslink after washing; high values mean tight binding
# Settings in all cases: protein: recombinant; tags: N-terminal GST; dsDNA, one strand shown
# ELK1 = target: T1, ELK1 (Homo sapiens, UniProt P19419 1-428)
# T1 sequence: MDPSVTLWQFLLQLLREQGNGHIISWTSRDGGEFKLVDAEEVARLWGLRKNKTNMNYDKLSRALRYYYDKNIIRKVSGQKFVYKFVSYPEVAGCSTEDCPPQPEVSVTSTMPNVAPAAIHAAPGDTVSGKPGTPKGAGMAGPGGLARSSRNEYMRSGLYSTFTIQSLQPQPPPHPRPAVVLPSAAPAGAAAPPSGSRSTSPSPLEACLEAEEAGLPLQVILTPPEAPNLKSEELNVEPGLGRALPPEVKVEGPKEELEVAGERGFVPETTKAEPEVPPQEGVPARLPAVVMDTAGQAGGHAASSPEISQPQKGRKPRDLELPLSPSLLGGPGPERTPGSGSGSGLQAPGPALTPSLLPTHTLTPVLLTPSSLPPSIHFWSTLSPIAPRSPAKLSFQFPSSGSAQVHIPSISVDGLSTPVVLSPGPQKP
# In short: (§1)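 A tag-only sample was pooled with DNA-barcoded human transcription factors that had been expressed in yeast as GST fusions and captured on glutathione beads. The pools were incubated for 30 min at room temperature with 200 nmole of a random double-stranded 16-mer DNA library in Tris/NaCl/DTT/glycerol buffer, then washed, crosslinked with 0.1% formaldehyde, proximity-ligated (BsaI/T4 ligase, 1 h, 37 °C), PCR-amplified and sequenced on an Illumina NextSeq500. Binding signal is each hexamer's read frequency for a factor divided by its frequency for the tag-only sample.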
# GABPA = target: T2, GABPA (Homo sapiens, UniProt Q06546 1-454)
# T2 sequence: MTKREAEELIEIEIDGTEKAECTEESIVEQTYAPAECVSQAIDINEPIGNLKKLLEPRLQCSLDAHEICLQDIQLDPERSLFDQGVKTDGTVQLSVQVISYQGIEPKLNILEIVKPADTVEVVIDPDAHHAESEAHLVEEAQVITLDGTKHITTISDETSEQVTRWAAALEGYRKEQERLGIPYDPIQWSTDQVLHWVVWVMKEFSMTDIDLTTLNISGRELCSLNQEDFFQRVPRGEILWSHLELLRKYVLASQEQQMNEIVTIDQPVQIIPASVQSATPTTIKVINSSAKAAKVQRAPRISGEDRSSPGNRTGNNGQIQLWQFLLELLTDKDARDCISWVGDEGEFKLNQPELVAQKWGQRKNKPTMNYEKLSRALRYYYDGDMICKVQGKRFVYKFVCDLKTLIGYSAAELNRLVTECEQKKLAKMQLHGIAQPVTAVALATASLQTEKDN
# In short: as §1
# ERG = target: T3, ERG (Homo sapiens, UniProt P11308 1-479)
# T3 sequence: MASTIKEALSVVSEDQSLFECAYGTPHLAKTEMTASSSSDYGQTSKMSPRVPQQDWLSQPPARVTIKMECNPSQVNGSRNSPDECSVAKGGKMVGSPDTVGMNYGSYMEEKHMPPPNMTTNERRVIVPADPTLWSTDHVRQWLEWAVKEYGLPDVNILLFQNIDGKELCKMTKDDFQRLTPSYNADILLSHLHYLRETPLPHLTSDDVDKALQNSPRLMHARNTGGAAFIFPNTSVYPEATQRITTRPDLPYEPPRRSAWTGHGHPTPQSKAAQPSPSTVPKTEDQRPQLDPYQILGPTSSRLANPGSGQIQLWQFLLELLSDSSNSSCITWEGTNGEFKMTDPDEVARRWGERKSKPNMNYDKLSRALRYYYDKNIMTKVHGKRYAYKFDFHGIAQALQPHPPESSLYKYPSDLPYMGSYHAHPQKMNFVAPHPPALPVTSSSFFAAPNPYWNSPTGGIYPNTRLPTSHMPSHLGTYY
# In short: as §1
# ELF1 = ELF1 (Homo sapiens, UniProt P32519 1-619)
# In short: as §1
# SPIB = SPIB (Homo sapiens, UniProt Q01892 1-262)
# In short: as §1
# ETV5 = ETV5 (Homo sapiens, UniProt P41161 1-510)
# In short: as §1
# ELF4 = ELF4 (Homo sapiens, UniProt Q99607 1-663)
# In short: as §1
# ELK4 = target: T4, ELK4 (Homo sapiens, UniProt P28324-2 1-405)
# T4 sequence: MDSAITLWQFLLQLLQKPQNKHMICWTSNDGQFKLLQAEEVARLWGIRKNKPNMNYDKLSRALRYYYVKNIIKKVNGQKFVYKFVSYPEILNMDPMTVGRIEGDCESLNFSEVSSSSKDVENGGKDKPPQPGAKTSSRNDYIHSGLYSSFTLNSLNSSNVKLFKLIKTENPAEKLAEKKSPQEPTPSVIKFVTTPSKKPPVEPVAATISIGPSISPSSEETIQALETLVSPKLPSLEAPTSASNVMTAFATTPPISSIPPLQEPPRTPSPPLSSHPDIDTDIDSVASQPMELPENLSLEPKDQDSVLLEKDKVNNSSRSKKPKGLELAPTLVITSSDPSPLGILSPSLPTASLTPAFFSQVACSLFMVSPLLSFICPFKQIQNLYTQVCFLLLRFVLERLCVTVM
# In short: as §1
# ETV2 = target: T5, ETV2 (Homo sapiens, UniProt O00321 1-342)
# T5 sequence: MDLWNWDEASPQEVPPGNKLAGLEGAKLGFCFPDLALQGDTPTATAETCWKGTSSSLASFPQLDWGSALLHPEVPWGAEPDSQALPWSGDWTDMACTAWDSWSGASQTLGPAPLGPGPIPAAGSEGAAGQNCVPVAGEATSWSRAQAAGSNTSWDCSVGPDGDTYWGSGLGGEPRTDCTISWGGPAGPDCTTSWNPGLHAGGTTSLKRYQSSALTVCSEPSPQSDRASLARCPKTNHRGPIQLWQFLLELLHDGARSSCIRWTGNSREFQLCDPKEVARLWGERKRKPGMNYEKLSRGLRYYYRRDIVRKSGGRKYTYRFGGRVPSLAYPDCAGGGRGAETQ
# In short: as §1
# ELF3 = target: T6, ELF3 (Homo sapiens, UniProt P78545 1-371)
# T6 sequence: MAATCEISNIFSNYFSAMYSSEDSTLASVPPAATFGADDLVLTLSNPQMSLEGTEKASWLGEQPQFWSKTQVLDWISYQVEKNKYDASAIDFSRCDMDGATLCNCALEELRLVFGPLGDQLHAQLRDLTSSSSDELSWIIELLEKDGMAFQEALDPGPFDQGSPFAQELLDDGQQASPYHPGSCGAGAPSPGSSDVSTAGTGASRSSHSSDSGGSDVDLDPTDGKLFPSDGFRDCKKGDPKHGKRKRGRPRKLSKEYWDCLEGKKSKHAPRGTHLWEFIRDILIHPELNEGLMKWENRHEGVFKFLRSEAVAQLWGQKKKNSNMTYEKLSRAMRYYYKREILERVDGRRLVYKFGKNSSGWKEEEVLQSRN
# In short: as §1
# ERF = target: T7, ERF (Homo sapiens, UniProt P50548 1-548)
# T7 sequence: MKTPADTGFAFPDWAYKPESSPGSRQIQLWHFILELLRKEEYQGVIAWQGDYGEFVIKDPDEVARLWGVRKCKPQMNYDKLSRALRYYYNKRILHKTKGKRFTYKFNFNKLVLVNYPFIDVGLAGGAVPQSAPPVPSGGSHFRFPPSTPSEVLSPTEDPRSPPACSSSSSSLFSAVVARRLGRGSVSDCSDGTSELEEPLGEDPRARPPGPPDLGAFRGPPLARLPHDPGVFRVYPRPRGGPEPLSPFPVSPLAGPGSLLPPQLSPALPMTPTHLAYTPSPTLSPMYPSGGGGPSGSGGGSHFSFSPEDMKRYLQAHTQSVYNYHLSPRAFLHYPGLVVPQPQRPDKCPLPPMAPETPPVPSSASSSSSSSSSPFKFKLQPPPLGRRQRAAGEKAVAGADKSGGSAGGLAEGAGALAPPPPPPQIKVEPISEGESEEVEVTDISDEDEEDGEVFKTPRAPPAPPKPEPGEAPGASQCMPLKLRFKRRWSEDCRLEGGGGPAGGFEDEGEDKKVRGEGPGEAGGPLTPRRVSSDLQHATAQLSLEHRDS
# In short: as §1
# ETV3L = target: T8, ETV3L (Homo sapiens, UniProt Q6ZN32 1-361)
# T8 sequence: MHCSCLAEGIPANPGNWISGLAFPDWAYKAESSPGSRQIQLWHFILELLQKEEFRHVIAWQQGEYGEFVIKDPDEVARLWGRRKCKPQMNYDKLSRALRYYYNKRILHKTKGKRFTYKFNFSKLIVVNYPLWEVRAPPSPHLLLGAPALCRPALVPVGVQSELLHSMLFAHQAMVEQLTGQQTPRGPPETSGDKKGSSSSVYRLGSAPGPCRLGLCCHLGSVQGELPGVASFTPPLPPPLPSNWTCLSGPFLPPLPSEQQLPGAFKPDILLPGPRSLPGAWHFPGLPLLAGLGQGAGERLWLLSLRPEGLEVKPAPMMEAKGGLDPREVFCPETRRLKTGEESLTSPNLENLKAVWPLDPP
# In short: as §1
# ETS2 = target: T9, ETS2 (Homo sapiens, UniProt P15036 1-469)
# T9 sequence: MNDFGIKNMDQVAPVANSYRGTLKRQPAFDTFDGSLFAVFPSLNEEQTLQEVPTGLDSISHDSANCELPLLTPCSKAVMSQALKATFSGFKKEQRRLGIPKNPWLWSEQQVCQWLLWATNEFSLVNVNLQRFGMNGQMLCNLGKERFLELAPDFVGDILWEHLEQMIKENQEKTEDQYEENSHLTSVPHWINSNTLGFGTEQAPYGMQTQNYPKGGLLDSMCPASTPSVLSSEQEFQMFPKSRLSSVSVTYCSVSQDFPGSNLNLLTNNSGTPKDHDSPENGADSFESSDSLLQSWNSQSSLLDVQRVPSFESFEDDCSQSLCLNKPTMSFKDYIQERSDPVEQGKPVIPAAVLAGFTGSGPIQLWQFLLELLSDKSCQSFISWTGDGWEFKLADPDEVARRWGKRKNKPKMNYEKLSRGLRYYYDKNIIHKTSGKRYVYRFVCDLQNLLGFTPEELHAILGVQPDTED
# In short: as §1
# ETV7 = target: T10, ETV7 (Homo sapiens, UniProt Q9Y603 1-341)
# T10 sequence: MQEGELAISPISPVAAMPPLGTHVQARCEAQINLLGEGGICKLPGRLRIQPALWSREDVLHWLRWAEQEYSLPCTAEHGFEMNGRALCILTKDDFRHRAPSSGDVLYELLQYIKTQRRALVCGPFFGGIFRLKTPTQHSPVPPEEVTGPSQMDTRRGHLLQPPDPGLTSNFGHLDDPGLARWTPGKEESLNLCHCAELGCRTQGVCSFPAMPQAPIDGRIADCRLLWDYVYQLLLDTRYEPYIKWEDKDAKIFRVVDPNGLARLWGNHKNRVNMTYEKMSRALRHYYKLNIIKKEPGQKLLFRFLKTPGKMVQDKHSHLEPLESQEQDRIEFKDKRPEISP
# In short: as §1
# ETV3 = target: T11, ETV3 (Homo sapiens, UniProt P41162-2 1-143)
# T11 sequence: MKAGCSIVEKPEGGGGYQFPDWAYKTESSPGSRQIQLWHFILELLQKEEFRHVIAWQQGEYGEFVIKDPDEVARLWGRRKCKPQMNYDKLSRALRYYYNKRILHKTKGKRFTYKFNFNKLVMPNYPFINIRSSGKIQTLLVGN
# In short: as §1
# ETV6 = ETV6 (Homo sapiens, UniProt P41212 1-452)
# In short: as §1
# ETV1 = ETV1 (Homo sapiens, UniProt P50549 1-477)
# In short: as §1
# Sequence of SPIB (Q01892 whole entry): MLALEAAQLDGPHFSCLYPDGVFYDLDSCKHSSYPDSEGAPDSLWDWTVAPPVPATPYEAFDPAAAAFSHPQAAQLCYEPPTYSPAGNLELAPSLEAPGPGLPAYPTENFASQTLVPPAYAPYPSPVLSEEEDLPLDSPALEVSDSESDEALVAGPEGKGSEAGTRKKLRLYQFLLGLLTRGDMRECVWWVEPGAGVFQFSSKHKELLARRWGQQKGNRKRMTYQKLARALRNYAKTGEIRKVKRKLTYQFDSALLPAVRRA
# Sequence of ETV5 (P41161 whole entry): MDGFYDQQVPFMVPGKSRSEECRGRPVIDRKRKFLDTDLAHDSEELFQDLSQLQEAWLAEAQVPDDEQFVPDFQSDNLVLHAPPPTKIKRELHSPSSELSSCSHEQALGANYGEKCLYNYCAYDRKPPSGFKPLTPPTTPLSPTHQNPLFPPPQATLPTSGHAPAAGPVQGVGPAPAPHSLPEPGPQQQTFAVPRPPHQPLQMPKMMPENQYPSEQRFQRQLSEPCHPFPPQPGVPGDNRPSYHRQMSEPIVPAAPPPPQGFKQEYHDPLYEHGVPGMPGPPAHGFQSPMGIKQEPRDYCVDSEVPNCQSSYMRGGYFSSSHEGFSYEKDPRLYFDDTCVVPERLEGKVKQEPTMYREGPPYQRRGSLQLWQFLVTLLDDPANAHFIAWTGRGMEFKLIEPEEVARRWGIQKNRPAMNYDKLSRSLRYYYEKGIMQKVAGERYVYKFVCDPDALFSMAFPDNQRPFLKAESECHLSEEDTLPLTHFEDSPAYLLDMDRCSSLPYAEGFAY
# Sequence of ELF4 (Q99607 whole entry): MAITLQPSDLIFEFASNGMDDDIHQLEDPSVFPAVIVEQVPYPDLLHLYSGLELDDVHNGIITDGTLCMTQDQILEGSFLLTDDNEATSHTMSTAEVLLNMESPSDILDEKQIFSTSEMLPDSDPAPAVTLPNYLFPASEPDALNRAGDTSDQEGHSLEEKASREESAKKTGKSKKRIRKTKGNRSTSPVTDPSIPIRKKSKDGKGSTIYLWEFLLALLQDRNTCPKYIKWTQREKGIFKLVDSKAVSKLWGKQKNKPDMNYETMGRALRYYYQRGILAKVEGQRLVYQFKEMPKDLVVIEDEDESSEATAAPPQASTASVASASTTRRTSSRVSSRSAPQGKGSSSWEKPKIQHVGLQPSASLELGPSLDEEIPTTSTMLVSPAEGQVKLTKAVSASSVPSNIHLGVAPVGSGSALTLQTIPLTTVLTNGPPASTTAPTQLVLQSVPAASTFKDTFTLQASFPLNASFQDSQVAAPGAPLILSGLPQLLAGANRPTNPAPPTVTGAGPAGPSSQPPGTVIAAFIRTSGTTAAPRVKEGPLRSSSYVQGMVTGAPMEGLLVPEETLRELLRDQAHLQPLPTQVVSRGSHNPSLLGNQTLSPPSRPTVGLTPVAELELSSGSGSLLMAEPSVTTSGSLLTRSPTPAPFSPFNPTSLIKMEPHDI
# Sequence of ETV6 (P41212 whole entry): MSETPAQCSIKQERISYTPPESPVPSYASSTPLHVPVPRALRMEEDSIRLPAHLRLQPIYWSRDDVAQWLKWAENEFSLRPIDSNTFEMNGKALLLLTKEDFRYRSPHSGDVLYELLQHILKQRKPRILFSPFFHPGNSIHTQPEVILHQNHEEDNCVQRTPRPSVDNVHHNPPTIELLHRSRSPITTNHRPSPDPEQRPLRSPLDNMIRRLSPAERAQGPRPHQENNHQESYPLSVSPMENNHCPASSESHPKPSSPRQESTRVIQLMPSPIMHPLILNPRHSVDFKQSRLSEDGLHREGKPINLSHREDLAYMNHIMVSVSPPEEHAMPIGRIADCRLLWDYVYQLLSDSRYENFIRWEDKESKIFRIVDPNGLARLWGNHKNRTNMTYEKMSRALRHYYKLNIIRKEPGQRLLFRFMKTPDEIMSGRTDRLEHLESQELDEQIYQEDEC
# Sequence of ELF1 (P32519 whole entry): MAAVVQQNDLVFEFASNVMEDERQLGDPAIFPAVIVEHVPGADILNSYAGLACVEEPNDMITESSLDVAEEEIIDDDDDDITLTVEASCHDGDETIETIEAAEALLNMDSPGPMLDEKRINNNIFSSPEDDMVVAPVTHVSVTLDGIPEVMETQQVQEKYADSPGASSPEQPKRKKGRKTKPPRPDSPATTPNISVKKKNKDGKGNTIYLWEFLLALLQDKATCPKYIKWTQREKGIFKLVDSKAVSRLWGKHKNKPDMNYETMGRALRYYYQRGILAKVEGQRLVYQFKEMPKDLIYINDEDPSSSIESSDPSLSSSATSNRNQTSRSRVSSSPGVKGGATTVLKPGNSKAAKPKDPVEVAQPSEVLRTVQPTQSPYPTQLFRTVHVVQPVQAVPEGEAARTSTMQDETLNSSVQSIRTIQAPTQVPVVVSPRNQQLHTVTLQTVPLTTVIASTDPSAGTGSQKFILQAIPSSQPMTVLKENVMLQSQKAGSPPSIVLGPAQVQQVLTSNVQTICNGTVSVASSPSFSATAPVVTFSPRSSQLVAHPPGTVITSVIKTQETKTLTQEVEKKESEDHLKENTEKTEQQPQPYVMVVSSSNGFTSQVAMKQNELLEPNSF
# Sequence of ETV1 (P50549 whole entry): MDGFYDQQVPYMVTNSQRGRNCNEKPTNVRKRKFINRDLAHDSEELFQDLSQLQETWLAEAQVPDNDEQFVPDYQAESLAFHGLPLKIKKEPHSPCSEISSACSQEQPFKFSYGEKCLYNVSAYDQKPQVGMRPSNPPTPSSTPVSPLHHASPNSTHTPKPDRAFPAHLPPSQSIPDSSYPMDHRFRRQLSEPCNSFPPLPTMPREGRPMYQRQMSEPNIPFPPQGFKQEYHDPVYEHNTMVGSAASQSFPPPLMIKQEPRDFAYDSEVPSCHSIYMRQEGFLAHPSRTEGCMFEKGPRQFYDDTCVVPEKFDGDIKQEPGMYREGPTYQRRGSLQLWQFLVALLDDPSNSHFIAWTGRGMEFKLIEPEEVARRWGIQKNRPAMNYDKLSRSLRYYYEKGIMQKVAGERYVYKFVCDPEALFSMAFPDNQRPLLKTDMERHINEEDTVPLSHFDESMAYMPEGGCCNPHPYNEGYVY
Sequence,binding signal (ELK1),binding signal (GABPA),binding signal (ERG),binding signal (ELF1),binding signal (SPIB),binding signal (ETV5),binding signal (ELF4),binding signal (ELK4),binding signal (ETV2),binding signal (ELF3),binding signal (ERF),binding signal (ETV3L),binding signal (ETS2),binding signal (ETV7),binding signal (ETV3),binding signal (ETV6),binding signal (ETV1)
ACTGGT,"1.06 fold enrichment (6-mer frequency, TF over GST control)","1.08 fold enrichment (6-mer frequency, TF over GST control)","1.07 fold enrichment (6-mer frequency, TF over GST control)","1.13 fold enrichment (6-mer frequency, TF over GST control)","1.08 fold enrichment (6-mer frequency, TF over GST control)","1.02 fold enrichment (6-mer frequency, TF over GST control)","1.07 fold enrichment (6-mer frequency, TF over GST control)","1.06 fold enrichment (6-mer frequency, TF over GST control)","1.08 fold enrichment (6-mer frequency, TF over GST control)","1.06 fold enrichment (6-mer frequency, TF over GST control)","1.03 fold enrichment (6-mer frequency, TF over GST control)","1.07 fold enrichment (6-mer frequency, TF over GST control)","1.03 fold enrichment (6-mer frequency, TF over GST control)","1.05 fold enrichment (6-mer frequency, TF over GST control)","1.06 fold enrichment (6-mer frequency, TF over GST control)","1.08 fold enrichment (6-mer frequency, TF over GST control)",
GGGGCT,"1.09 fold enrichment (6-mer frequency, TF over GST control)","1.11 fold enrichment (6-mer frequency, TF over GST control)","1.01 fold enrichment (6-mer frequency, TF over GST control)","1.04 fold enrichment (6-mer frequency, TF over GST control)","1.03 fold enrichment (6-mer frequency, TF over GST control)","1.04 fold enrichment (6-mer frequency, TF over GST control)","1.1 fold enrichment (6-mer frequency, TF over GST control)","1.14 fold enrichment (6-mer frequency, TF over GST control)",,"1.01 fold enrichment (6-mer frequency, TF over GST control)","1.06 fold enrichment (6-mer frequency, TF over GST control)","1.22 fold enrichment (6-mer frequency, TF over GST control)",,"1.06 fold enrichment (6-mer frequency, TF over GST control)",,"1.04 fold enrichment (6-mer frequency, TF over GST control)","1.11 fold enrichment (6-mer frequency, TF over GST control)"
